The values below come from the supplement of paper PMC10849652.

About 7,900 targets were measured; listed, in parts, are those with a hit and a random draw of the rest. About 0.6% of all pairs of compound and target were hits. Values without a mark were called inactive.

Sequence of UniProt P51668 (P51668 whole entry, looked up): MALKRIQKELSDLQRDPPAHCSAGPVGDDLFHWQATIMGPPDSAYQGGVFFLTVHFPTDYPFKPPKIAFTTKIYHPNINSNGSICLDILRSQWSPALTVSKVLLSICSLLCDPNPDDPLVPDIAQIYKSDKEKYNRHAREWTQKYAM
Sequence of UniProt Q9Y385 (Q9Y385 whole entry, looked up): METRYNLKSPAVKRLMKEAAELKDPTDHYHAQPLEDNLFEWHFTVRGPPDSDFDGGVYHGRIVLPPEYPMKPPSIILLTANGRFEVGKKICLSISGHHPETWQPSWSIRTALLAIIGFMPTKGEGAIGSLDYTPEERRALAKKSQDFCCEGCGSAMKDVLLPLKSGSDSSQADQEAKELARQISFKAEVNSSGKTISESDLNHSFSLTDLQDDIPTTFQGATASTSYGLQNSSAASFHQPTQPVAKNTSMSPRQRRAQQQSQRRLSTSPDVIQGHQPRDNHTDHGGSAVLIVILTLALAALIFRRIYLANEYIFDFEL
Sequence of UniProt A6NIH7 (A6NIH7 whole entry, looked up): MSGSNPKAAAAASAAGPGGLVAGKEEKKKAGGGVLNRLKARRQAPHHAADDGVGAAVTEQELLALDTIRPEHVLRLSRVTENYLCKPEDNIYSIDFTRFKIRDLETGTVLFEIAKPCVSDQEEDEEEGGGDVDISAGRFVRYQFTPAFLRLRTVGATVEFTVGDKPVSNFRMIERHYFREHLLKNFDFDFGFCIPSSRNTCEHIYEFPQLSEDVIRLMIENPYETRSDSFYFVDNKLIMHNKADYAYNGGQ
Sequence of UniProt P12956 (P12956 whole entry, looked up): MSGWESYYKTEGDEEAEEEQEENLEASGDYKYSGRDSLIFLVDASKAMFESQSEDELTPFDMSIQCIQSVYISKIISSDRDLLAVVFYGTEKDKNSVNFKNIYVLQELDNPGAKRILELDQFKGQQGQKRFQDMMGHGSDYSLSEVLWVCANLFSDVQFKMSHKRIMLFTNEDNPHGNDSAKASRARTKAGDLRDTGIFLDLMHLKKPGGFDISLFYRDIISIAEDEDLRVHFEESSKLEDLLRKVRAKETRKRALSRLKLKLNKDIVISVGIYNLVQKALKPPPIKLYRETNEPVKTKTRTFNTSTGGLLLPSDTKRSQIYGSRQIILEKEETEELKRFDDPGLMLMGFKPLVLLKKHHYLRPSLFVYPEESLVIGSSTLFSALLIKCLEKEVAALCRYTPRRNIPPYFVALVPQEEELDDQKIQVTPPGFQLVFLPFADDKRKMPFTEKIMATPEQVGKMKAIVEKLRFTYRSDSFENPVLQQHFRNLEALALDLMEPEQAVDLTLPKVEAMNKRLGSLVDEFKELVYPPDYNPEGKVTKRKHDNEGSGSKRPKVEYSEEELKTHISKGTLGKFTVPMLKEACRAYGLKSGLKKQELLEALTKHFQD
Sequence of UniProt O95857 (O95857 whole entry, looked up): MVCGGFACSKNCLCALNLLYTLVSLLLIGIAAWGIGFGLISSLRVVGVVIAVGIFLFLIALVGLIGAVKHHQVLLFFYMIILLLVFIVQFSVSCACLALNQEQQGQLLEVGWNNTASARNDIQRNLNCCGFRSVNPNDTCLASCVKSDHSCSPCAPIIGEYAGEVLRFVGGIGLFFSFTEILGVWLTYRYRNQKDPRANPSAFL
Sequence of UniProt Q9NVA4 (Q9NVA4 whole entry, looked up): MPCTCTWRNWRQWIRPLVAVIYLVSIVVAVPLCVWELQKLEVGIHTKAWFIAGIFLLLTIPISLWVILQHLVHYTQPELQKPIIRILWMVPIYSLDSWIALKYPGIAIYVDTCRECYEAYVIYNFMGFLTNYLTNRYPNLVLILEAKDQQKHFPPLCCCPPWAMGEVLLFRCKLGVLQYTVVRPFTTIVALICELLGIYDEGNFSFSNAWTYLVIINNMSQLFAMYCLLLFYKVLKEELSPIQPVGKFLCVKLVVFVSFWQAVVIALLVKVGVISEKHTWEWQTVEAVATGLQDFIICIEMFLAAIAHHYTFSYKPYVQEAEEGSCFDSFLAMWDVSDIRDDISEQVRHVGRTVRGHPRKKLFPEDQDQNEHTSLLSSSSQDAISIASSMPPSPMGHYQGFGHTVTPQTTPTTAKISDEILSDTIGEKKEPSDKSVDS
Sequence of UniProt Q502W6 (Q502W6 whole entry, looked up): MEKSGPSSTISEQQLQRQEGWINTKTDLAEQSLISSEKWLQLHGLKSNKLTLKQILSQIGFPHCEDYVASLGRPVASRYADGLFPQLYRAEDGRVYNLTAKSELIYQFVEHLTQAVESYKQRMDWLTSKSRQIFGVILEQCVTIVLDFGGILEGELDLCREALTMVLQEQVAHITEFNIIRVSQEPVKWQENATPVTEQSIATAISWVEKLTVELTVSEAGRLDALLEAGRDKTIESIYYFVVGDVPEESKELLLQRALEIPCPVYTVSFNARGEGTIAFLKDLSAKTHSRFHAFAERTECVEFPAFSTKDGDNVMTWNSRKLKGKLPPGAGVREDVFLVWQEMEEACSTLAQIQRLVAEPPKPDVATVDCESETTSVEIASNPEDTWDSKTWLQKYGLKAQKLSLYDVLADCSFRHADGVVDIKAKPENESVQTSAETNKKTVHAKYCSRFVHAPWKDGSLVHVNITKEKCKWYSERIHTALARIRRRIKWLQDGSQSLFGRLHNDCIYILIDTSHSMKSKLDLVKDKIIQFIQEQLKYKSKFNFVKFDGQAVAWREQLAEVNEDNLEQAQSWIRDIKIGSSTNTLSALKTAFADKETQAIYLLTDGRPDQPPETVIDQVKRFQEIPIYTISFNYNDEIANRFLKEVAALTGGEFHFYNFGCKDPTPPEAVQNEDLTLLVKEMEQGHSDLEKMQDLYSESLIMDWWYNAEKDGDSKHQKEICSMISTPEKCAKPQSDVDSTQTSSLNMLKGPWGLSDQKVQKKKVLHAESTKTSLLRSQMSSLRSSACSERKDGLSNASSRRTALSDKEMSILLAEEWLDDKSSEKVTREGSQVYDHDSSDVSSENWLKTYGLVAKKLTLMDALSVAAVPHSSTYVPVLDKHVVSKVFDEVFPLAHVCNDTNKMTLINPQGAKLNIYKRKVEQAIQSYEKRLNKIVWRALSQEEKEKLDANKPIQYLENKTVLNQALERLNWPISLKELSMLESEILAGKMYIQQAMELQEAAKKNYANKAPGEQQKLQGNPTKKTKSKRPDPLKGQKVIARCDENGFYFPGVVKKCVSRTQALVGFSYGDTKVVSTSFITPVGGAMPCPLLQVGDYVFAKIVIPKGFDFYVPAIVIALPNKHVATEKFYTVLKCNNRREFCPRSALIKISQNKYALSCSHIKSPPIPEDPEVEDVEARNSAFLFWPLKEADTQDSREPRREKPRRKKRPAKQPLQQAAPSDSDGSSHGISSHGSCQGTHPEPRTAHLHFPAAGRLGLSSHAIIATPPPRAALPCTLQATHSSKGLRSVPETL
Sequence of UniProt Q5TAX3 (Q5TAX3 whole entry, looked up): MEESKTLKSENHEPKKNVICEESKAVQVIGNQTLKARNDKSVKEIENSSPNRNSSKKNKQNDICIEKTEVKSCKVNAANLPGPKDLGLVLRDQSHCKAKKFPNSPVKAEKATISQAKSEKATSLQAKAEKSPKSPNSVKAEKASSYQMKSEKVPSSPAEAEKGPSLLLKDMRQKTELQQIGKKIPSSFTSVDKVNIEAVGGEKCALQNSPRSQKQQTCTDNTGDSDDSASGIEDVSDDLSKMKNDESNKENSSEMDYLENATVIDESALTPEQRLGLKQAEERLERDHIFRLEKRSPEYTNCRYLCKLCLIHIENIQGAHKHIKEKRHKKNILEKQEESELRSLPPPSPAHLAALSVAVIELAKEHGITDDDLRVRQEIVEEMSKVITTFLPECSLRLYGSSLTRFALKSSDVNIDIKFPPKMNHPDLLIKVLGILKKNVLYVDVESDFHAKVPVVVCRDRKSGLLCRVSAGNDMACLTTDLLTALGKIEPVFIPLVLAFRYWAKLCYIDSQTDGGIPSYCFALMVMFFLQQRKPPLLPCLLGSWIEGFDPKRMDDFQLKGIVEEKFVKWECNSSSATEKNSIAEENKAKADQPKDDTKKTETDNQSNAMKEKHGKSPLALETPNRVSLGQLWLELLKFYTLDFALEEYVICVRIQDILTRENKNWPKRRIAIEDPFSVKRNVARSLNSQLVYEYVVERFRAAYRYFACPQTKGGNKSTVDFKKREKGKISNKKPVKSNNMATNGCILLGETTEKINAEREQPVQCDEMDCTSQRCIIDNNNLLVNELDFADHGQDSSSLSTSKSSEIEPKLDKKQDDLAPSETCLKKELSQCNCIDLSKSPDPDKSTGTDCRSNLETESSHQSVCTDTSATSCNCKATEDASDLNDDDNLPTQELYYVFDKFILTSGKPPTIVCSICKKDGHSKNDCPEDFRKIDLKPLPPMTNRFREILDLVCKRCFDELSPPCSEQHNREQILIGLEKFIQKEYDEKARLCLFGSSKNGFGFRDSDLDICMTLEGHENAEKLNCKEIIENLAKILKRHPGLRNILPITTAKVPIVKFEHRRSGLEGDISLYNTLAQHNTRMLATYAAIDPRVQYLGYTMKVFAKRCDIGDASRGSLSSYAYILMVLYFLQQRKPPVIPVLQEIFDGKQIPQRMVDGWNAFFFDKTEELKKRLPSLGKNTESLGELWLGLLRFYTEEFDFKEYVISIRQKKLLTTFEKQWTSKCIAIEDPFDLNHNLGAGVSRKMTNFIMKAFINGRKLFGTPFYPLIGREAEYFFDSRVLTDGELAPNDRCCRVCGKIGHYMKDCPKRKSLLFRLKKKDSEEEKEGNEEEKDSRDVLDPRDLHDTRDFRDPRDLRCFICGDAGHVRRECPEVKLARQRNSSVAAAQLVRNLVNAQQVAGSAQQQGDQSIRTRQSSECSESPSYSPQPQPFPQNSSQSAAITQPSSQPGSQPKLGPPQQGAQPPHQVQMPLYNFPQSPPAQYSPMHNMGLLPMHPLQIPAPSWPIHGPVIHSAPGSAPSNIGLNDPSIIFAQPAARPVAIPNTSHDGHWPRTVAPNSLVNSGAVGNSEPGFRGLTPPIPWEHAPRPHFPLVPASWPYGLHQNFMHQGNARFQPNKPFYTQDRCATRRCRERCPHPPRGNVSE
Sequence of UniProt P61960 (P61960 whole entry, looked up): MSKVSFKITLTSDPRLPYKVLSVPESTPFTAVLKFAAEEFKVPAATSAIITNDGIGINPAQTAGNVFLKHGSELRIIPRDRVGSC

Compound in this assay: Cc1nc(Nc2n[nH]c3c2CN(C(=O)N[C@H](CN(C)C)c2ccccc2)C3(C)C)c2sccc2n1
In words: log2 fold change, soluble protein after heating vs DMSO (PISA); higher = thermal stabilisation; K562 cells, 10 uM, 30 min; active = over 0.2 and 3.5 SD of the protein, either way, in both replicates (recomputed). Summed up: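 Soluble protein was defined as the supernatant after 21,000xg for 90 min. It came from K562 cells at 2×10^6 cells/mL given 10 μM compound for 30 min, heated in aliquots for 3 min across 48°C-58°C, pooled, and extracted in PBS with 0.5% NP-40 at 4°C, and was quantified by TMTpro 16plex LC-MS/MS with equalised channel sums. Thermal stability against control samples, from duplicates, is reported as log2 fold change.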
UBIAD1 (UniProt Q9Y5Z9): the log2 fold change is 0.004. Under TMEM41A (UniProt Q96HV5) stands -0.01. The figure for TRIM23 (UniProt P36406) is 0.001. On to TXNL4B (UniProt Q9NX01), for which the log2 fold change was -0.041. The figure for TSPAN13 (UniProt O95857) is -0.035. Consider UNC119B (UniProt A6NIH7), for which the log2 fold change was -0.077. For TUT4 (UniProt Q5TAX3), the log2 fold change is 0.01. Under VKORC1 (UniProt Q9BQB6) stands 0.013. As for UBAP2L (UniProt F8W726), the log2 fold change is 0.063. The figure for WASH2P (UniProt Q6VEQ5) is -0.019; for TMEM184C (UniProt Q9NVA4) it is -0.047; for VWA3B isoform 6 (UniProt Q502W6) it is 0.075. Under UBE2J1 (UniProt Q9Y385) stands -0.09; under TMEM268 isoform 3 (UniProt Q5VZI3), -0.005. Under UFM1 isoform 2 (UniProt P61960) stands 0.023; under TMEM106B (UniProt Q9NUM4), 0.02. For UBE2D1 (UniProt P51668), the log2 fold change is 0.046. Under VPS37A (UniProt Q8NEZ2) stands -0.27. The figure for XRCC6 (UniProt P12956) is -0.248; for UBXN10 (UniProt Q96LJ8) it is 0.141. Under TXNIP (UniProt Q9H3M7) stands 0.185. In the case of WEE1 (UniProt P30291), the log2 fold change is -0.905 (active).

TRABD (UniProt Q9H4I3): the log2 fold change is 0.02.
